Hits are enriched below; roughly 3% of the tested compounds scored in any of these assays.
HTR1E antagonist – 5-HT1E receptor antagonists, primary screen, cell-based, HTS. CHO 5-HT1E Ga15 NFAT-bla reporter, FRET, antagonist. inhibition, % at 6 µM. 5-hydroxytryptamine receptor 1E (Homo sapiens), P28566. hit rate 0.99% among 65,000;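 active = inhibition above a set limit, the mean inhibition across every tested compound plus 3 SD, cut at about 29% in these data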;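 also: signal is the 460 over 535 nm emission ratio of beta-lactamase substrate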
HER2 expr 66K – inhibitors of Her2 protein expression, primary screen, SKBR-3 cells, AlphaScreen, 66K library | SKBR-3 HER2 protein level, 18-24 h; stronger effect = lower value | hit rate 0.69% among 65,000 | AID 645, 2007 | HER2 level % of control, % at 10 µM | Receptor tyrosine-protein kinase erbB-2 (Homo sapiens), P04626;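 active = HER2 level under 5% of the carrier-only control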;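 also: lower value means stronger loss of Her2 protein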
Target sequence (P04626 whole entry, looked up): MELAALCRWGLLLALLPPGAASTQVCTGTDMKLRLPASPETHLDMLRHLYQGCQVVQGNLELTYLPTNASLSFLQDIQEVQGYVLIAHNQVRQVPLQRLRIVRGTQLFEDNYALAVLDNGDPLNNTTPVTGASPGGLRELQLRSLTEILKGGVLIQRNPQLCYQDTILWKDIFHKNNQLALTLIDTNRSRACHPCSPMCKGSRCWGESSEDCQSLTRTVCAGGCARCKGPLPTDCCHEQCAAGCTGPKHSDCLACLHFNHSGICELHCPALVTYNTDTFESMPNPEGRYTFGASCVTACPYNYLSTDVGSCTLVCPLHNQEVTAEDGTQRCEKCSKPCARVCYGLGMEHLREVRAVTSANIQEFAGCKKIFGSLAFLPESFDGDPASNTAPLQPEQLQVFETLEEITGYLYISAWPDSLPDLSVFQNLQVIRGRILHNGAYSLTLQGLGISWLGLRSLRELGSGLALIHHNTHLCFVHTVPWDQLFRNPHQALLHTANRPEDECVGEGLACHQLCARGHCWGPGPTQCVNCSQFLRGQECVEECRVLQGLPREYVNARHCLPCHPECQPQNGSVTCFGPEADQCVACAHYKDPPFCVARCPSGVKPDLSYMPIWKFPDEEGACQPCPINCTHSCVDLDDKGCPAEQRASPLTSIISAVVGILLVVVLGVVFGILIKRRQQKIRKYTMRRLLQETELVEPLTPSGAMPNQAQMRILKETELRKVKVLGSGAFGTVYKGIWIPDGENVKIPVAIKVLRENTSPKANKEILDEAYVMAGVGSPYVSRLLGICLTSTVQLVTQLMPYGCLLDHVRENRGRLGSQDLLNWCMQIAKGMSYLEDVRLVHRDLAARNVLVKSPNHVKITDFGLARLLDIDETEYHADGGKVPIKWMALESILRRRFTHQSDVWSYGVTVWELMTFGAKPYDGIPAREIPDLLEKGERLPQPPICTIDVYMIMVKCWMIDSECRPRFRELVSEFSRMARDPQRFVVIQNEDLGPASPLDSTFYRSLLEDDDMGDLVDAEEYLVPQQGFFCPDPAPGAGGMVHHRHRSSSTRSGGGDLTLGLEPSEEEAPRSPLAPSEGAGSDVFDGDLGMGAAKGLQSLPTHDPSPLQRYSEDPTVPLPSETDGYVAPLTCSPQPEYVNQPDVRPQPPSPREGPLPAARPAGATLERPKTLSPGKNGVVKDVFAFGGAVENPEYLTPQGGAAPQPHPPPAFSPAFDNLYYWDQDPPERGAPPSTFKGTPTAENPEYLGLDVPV
HTR1A agonist – human 5-HT1a receptor agonists, primary screen, cell-based, CHO, Ga15 NFAT-bla reporter; CHO 5-HT1a Ga15 NFAT-bla reporter, FRET ratio; 0% basal, 100% maximal reference agonist; activation, % at 10 µM; hit rate 0.56% among 65,000; AID 567, 2006; 5-hydroxytryptamine receptor 1A (Homo sapiens), P08908;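 active = activation above the screen-wide mean activation plus 3 SD, cut at about 19% in these data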
5HT1E ag – 5-HT1E receptor agonists, primary screen, cell-based, HTS. activation, % at 6 µM. hit rate 0.69% among 65,000. AID 574, 2007. CHO 5-HT1E Ga15 NFAT-bla reporter, FRET; 0% DMSO wells, 100% control agonist wells;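 active = activation above a set limit, the screen-wide mean activation plus 3 SD, cut at about 8.5% in these data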
5HT1a antag – human 5-HT1a receptor antagonists, primary screen, cell-based, CHO, Ga15 NFAT-bla reporter; 5-hydroxytryptamine receptor 1A (Homo sapiens), P08908; CHO 5-HT1a Ga15 NFAT-bla reporter, antagonist mode; inhibition, % at 10 µM; hit rate 0.68% among 62,000;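 active = inhibition above the mean of all tested compounds plus 3 SD, cut at about 43% in these data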;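 also: receptor stimulated by 5-CT agonist at 100 nM near EC80; beta-lactamase reporter measured by ratiometric fluorescence of a cleavable substrate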
Of the large screens only hits and unclear results are named; the others gave an inactive call.

N#CC1=C2SCN(c3ccccc3)CN2C(=O)CC1c1c(Cl)cccc1Cl (configuration not stated)	none
CCN(CC(=O)Nc1ccc2c(c1)CCC2)Cc1nc2ccccc2c(=O)[nH]1	none
COc1ccc(OCc2nc(C#N)c(N3CCN(c4ccc(OC)cc4)CC3)o2)cc1	5HT1a antag 51.8
CCCCn1c(SCc2c(C)noc2C)nc2cc(S(N)(=O)=O)ccc21	HER2 expr 66K -21
COc1ccc(S(=O)(=O)N2CCOCC2)c(Cl)c1Cl	none
O=C(CSc1oc(-c2ccco2)nc1S(=O)(=O)c1ccc(Cl)cc1)NCC1CCCO1 (configuration not stated)	none
Cc1cccc(NC(=O)C2CCCN(S(=O)(=O)c3cccc4cccnc34)C2)c1 (configuration not stated)	none
COc1ccc(C2=Nn3c(nnc3-c3ccccn3)SC2)cc1	none (no result: 5HT1a antag)
CCCn1c2ccccc2c2nnc(SCC(=O)OCC)nc21	none
O=C(CN1C(=O)C2(OCCO2)c2ccccc21)c1ccc(F)cc1	none
Cc1ccccc1Cn1cc(NC(=O)c2noc3c2CC(C(C)(C)C)CC3)cn1 (configuration not stated)	HTR1A agonist 26
COc1ccccc1-c1nnc2sc(C3CCCCC3)nn12	none (no result: 5HT1a antag)
N#Cc1nc(COc2ccccc2Cl)oc1N1CCCCCC1	none
CC(C)=CCSc1nnc([C@@H](NC(=O)OC(C)(C)C)C(C)C)o1	none
NC(=O)c1cc2ccc(O)cc2oc1=NCc1ccccc1	HTR1A agonist 86, 5HT1E ag 26
N#CC1=C2SCN(c3ccccc3)CN2C(=O)CC1c1cccs1 (configuration not stated)	HER2 expr 66K -19.6
COc1cccc(C2N(c3cccc(Cl)c3)C(=O)C3CCCN32)c1 (configuration not stated)	none
COc1cccc(C2C(C(N)=O)=C(C)Nc3nc(-c4ccccc4Cl)nn32)c1 (configuration not stated)	none
c1cc(-c2nnc3sc(C4CCCCC4)nn23)ccn1	5HT1E ag 16.7 (no result: 5HT1a antag)
O=C(CCCCCn1c(=S)[nH]c2cc3c(cc2c1=O)OCO3)N1CCN(C2CCCCC2)CC1	HER2 expr 66K -16
CCOC(=O)CCS(=O)(=O)c1nc(-c2ccccc2)cc(C(F)(F)F)n1	HTR1E antagonist 54.3, HER2 expr 66K -8.7, 5HT1a antag 86.3
Cc1oc(-c2ccc(Cl)cc2)nc1CN1CCCC(C(=O)NCc2cccnc2)C1 (configuration not stated)	5HT1E ag 12
COc1ccc2[nH]cc(C(=O)CN3CCN(C/C=C/c4ccccc4)CC3)c2c1	none
COc1ccc(-c2cc(C(F)(F)F)nc(SCCC(=O)Nc3cc(C)on3)n2)cc1	none
CC1=CC(C)(C)Nc2ccc(OC(=O)CN3C(=O)CCC3=O)cc21	none
COC(=O)CSc1nc(N)c(C#N)c(C(C)C)c1C#N	none
Cc1ccccc1Cn1nc(C)c(NC(=O)c2noc3c2CC(C(C)(C)C)CC3)c1C (configuration not stated)	none
Cc1ccc(-c2noc(CCC(=O)NCCN3CCN(Cc4ccccc4)CC3)n2)cc1	none
COc1cc2c(cc1OC)C1Cc3ccc(OC)c(OC)c3CN1CC2 (configuration not stated)	5HT1a antag 51
O=C(NCc1ccco1)Nc1ccc2nsnc2c1	5HT1a antag 59
Clc1ccccc1OCCCCN1CCCC1	5HT1E ag 14.7
Clc1ccc(OCCn2cnc3ccccc32)cc1	none
CCCn1c(SCc2nc(-c3cccs3)no2)nnc1-c1ccncc1	none
CC(C)Oc1ccccc1C1CC(=O)Nc2cc3c(cc21)OCCO3 (configuration not stated)	HTR1E antagonist 63, 5HT1a antag 50
CCOC(=O)C(C(C)=O)c1c(Br)c(O)c(O)c2c(C(=O)c3ccc(C)cc3)coc12 (configuration not stated)	HER2 expr 66K -21, 5HT1a antag 45
CN(C)c1ccc(/C=C/C(O)=C2/C(=O)N(C)C3(C)CC2c2ccccc2O3)cc1 (configuration not stated)	HTR1E antagonist 53, 5HT1a antag 54
O=C(CN1CCC(NC(=O)c2ccccc2)CC1)NCc1ccccc1F	none
CCCCC(c1nnnn1CC1CCCO1)N1CCN(c2nc3ccccc3s2)CC1 (configuration not stated)	5HT1E ag 10
CC(C)[C@H](NC(=O)OC(C)(C)C)c1nnc(S(=O)(=O)Cc2c(F)cccc2Cl)o1	HTR1E antagonist 67.3, HER2 expr 66K -12.5, 5HT1a antag 78.7
Cc1cc(C(=O)Nc2ccc(S(=O)(=O)Nc3nccs3)cc2)c(C)o1	none
COc1ccccc1C1/C(=C(\O)c2c(C)nc3c(C)cccn23)C(=O)C(=O)N1CCCN(C)C (configuration not stated)	none
Cc1ccccc1N1C(=O)CC(Sc2nnc(-c3ccccc3)o2)C1=O (configuration not stated)	HER2 expr 66K -19 (no result: 5HT1a antag)
CCCn1c2ccccc2c2nnc(SCC(=O)OC)nc21	HTR1E antagonist 29.5
O=C(NCc1ccco1)c1cccc(-c2nnc(-c3ccccc3)o2)c1	none
CCN(CC)CCCCOc1ccccc1OC	5HT1E ag 10.3
CCNc1nc(C)c2cc(Br)c(=O)n(CC)c2n1	HTR1E antagonist 58
CCOc1ccc(OC(=O)c2cccnc2)cc1	none
CC1CN(c2oc(COc3ccc(Cl)cc3Cl)nc2C#N)CC(C)O1 (configuration not stated)	HER2 expr 66K -19.2
c1ccc(-c2nc3ccccc3nc2N2CCOCC2)cc1	none
Fc1ccccc1N1CCN(C(c2cccs2)c2nnnn2CCc2ccccc2)CC1 (configuration not stated)	5HT1a antag 57
N#CCCn1c2ccccc2c2nc3ccccc3nc21	HTR1E antagonist 38
COc1ccc(CCNC2CCN(C)CC2)cc1OC	none
COc1ccc(C(=O)COC(=O)CCCn2c(=O)oc3ccccc32)cc1	none
Brc1cccc(C2CC(c3ccccc3)n3nnnc3N2)c1 (configuration not stated)	none
Cn1c(=O)c2c(nc(Oc3ccc4c(c3)OCO4)n2Cc2ccc(Br)cc2)n(C)c1=O	HTR1A agonist 40 (no result: 5HT1a antag)
Brc1ccccc1C1=Nn2c(nnc2-c2ccccc2)SC1	HTR1E antagonist 33
Cc1cccc(-n2c(SCC(=O)Nc3nonc3C)nnc2-c2ccoc2C)c1	HTR1A agonist 34
COc1cccc(-c2nn(C)c3sc(C(=O)Nc4ccc5c(c4)OCCO5)cc23)c1	none
Oc1cccc2ccc(Nc3ccccn3)nc12	HER2 expr 66K -20
CC(=O)Nc1cccc(NC(=O)CCCC(=O)O)c1	5HT1E ag 28
N#CCSc1nc2cc(C(=O)N3CCCC3)ccc2c(=O)n1Cc1ccccc1	none

Compound activity deposited in PubChem BioAssay by several laboratories.
